Source: the supplement of paper PMC7669877
± gives the uncertainty stated by the source.

Each molecule was assayed on Candidatus Liberibacter solanacearum in potato hairy roots (assay: relative CLso titer (% of untreated control); higher = less inhibition of bacterial titer). Conditions: 10 µM; 72 h.
Experimental: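 Primary screen of ~220 Spectrum collection (MicroSource) compounds at 10 µM (0.1% DMSO) on Candidatus Liberibacter solanacearum-infected potato hairy roots in multi-well plates (Gamborg B-5 medium, vacuum infiltrated, 21 °C, dark, 72 h). CLso titer was measured by qPCR of 16S rDNA normalised to potato RPL2 (2^-ddCq), pairwise-standardised against untreated controls, averaged over two biological replicates and expressed as % of untreated.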

Row | Compound | relative CLso titer
1 | C[C@@H]1C[C@@H]([C@H](O)CC2CC(=O)NC(=O)C2)C(=O)[C@@H](C)C1 | 214 ± 43%
2 | O=C(O)CCCc1ccc(N(CCCl)CCCl)cc1 | 111 ± 11%
3 | CNC(C)[C@H](O)c1ccccc1 (stereo not given in full) | 160 ± 24%
4 | CCCC(C)(COC(N)=O)COC(=O)NC(C)C (stereo not given) | 92.4 ± 17%
5 | CN1C[C@H](C(=O)N[C@]2(C)O[C@@]3(O)[C@@H]4CCCN4C(=O)[C@H](Cc4ccccc4)N3C2=O)C[C@@H]2c3cccc4[nH]cc(c34)C[C@H]21 | 107 ± 46%
6 | O=C1CCO1 | 103 ± 58%
7 | Cc1cc(O)ccc1Cl | 45.9 ± 1.8%
8 | c1ccc2c(c1)sc1ccccc12 | 193 ± 4.5%
9 | COc1cc2c(c(OC)c1OC)-c1ccc(OC)c(=O)cc1[C@@H](NC(C)=O)CC2 | 47.6 ± 2.7%
10 | CC(=O)O[C@H]1C[C@H](O[C@H]2[C@@H](O)C[C@H](O[C@H]3[C@@H](O)C[C@H](O[C@H]4CC[C@@]5(C)[C@H](CC[C@@H]6[C@@H]5C[C@@H](O)[C@]5(C)[C@@H](C7=CC(=O)OC7)CC[C@]65O)C4)O[C@@H]3C)O[C@@H]2C)O[C@H](C)[C@H]1O[C@@H]1O[C@H](CO)[C@@H](O)[C@H](O)[C@H]1O | 118 ± 37%
11 | COc1ccc2c(c1)[C@]13CCCC[C@@H]1[C@H](C2)N(C)CC3 | 539 ± 330%
12 | N.N.[Cl][Pt][Cl] | 76.7 ± 6.9%
13 | Fc1ccc(Oc2ccnc3cc(Cl)cc(Cl)c23)cc1 | 85.4 ± 20%
14 | O=C(O)CCCO | 127 ± 31%
15 | C[N+]12CCC(CC1)C(OC(=O)C(O)(c1ccccc1)c1ccccc1)C2 (stereo not given) | 57.1 ± 5%
16 | [O-][n+]1ccccc1[S-].[O-][n+]1ccccc1[S-].[Zn+2] | 64.7 ± 4.9%
17 | C[C@]12CC[C@H]3[C@@H](CCC4=CC(=O)CC[C@@]43C)[C@@H]1CC[C@@H]2O | 119 ± 11%
18 | CO[C@]12C[C@@H](COC(=O)c3cncc(Br)c3)CN(C)[C@@H]1Cc1cn(C)c3cccc2c13 | 135 ± 20%
19 | Cc1cccc(C)c1NC1=NCCCS1 | 91.4 ± 17%
20 | NC(=O)CN1CCCC1=O | 123 ± 35%
21 | CC[C@H]1CN2CCc3cc(OC)c(OC)cc3[C@@H]2C[C@@H]1C[C@H]1NCCc2cc(OC)c(OC)cc21 | 117 ± 28%
22 | O=c1[nH]c2ccccc2n1C1CCN(CCCC(c2ccc(F)cc2)c2ccc(F)cc2)CC1 | 135 ± 2%
23 | CCCCCCCCCCCCCCCC[n+]1ccccc1 | 136 ± 72%
24 | CC(C)C[C@H]1C(=O)N2CCC[C@H]2[C@]2(O)O[C@](NC(=O)[C@@H]3C=C4c5cccc6[nH]c(Br)c(c56)C[C@H]4N(C)C3)(C(C)C)C(=O)N12 | 76.9 ± 25%
25 | CN[C@@H](C)[C@@H](O)c1ccccc1 | 98.4 ± 3.8%
26 | C[C@@H]1O[C@@H](O[C@H]2C[C@@H](O)[C@]3(CO)[C@H]4[C@H](O)C[C@]5(C)[C@@H](C6=CC(=O)OC6)CC[C@]5(O)[C@@H]4CC[C@]3(O)C2)[C@H](O)[C@H](O)[C@H]1O | 85.6 ± 47%
27 | Cc1ccc(O)cc1.Cc1cccc(O)c1.Cc1ccccc1O | 70.4 ± 30%
28 | O=c1[nH]c2ccccc2n1CCCN1CCC(n2c(=O)[nH]c3cc(Cl)ccc32)CC1 | 126 ± 28%
29 | O=P1(N(CCCl)CCCl)NCCCO1 (stereo not given) | 39.8 ± 6.9%
30 | CCC(=O)O[C@H]1CC[C@H]2[C@@H]3CCC4=CC(=O)CC[C@]4(C)[C@H]3CC[C@]12C | 83.1 ± 2.9%
